Assay outcomes (PubChem BioAssay)
The list is not random: actives were taken first. Their share in the collection is about 3.5%.
Bead autofluor: compound fluorescence in toxin protease inhibitor counterscreen | compound autofluorescence counterscreen, microsphere flow cytometry; active compounds read high | 360,000 tested, 3.1% active | fluorescence intensity (concentration not given with the values); in the data active = fluorescence intensity above about 16000; inconclusive = no clear call, values can overlap the other calls
Anthrax LF prot: anthrax lethal factor protease inhibition. P15917. multiplex microsphere protease cleavage assay, LF. inhibition, % at 10 µM. 360,000 tested, 0.12% active. AID 588501
BoNT A protease: BoNT A light chain protease inhibition; multiplex microsphere protease substrate cleavage, flow cytometry; inhibition, % at 10 µM; 360,000 tested, 0.17% active
BoNT F protease: BoNT F light chain protease inhibition; Multiplex microsphere protease cleavage assay, flow cytometry; inhibition, % at 10 µM; 360,000 tested, 0.22% active; AID 588497; in the data active = inhibition above about 35%, passing the limit was not always enough; inconclusive = no clear call, values can overlap the other calls
3CLpro inhibitor: SARS-CoV 3CLpro protease inhibition | 290,000 tested, 0.14% active | recombinant SARS-CoV 3CLpro, quenched FRET peptide cleavage | inhibition, % at 6 µM | P0C6X7 | AID 1706; in the data active = inhibition above about 12%
Large screens that a line does not name were inactive. Rule as the data show it, unless noted: active = inhibition above about 30%; inconclusive = no clear call, values can overlap the other calls; inactive = below that.

O=[N+]([O-])c1cccc(-c2ncc3ccccn23)c1	none
CCOc1ccccc1-c1nn2c(Cc3ccccc3)nnc2s1	Bead autofluor 19404
O=C(c1ccc(Cl)s1)N1CCc2ccccc21	Bead autofluor 20271
COc1ccc(C2C(C(C)=O)=C(O)C(=O)N2Cc2ccccc2)c(OC)c1 (configuration not stated)	none
Nc1nnnn1/N=C/c1cc(Cl)cc(Cl)c1OCc1ccc(Cl)cc1Cl	none
CCSC1=C(C#N)C(c2cccs2)C(C(=O)OC)=C(C)N1 (configuration not stated)	Bead autofluor 22477, BoNT A protease inconclusive
COc1ccc(NC(=O)CSc2ncn(-c3ccccc3)n2)cc1Cl	Bead autofluor 19084
CC(C)OP(=O)(c1ccc(N(C)C)cc1)C(O)c1ccc(Br)cc1 (configuration not stated)	none
O=C(CSc1nnc(SCc2cccc3ccccc23)s1)c1ccc2c(c1)OCO2	Bead autofluor 19293
CC1CC(C)(C)N2C(=O)C3(Nc4ccccc4S3)c3cccc1c32 (configuration not stated)	Bead autofluor 22846, BoNT A protease inconclusive
CCCNC(=O)COc1ccc(S(=O)(=O)Nc2ccc(C)cc2)cc1	Bead autofluor 22233
COc1ccc(NS(=O)(=O)c2ccc3nc(COc4ccc(Cl)c(C)c4)[nH]c3c2)cc1	none
O=C(CSc1nc2ccccc2[nH]1)Nc1cc(C(F)(F)F)ccc1N1CCOCC1	none
Cc1cc(Nc2ccccc2C(=O)O)n2ncnc2n1	none (no result: 3CLpro inhibitor)
CCOc1ccc2nc(Nc3nc(CSc4nnnn4-c4ccccc4)cc(=O)[nH]3)nc(C)c2c1	Bead autofluor 20506, BoNT A protease inconclusive
c1ccc(CSc2nncn2-c2ccccn2)cc1	Bead autofluor 22351
CC(C)(C)OC(=O)C1C(=O)CC(C)(O)C(C(=O)OC(C)(C)C)C1c1ccco1 (configuration not stated)	none
COc1cc(NC(=O)c2ccc(NS(=O)(=O)c3c(C)noc3C)cc2)cc(OC)c1	none
CN(C)CCNC(=O)c1ccc(Cl)s1	Bead autofluor 17028, BoNT A protease inconclusive
Cc1cc(C)n(CC(=O)NNC(=O)c2cncc(Br)c2)n1	none (no result: 3CLpro inhibitor)
CCOC(=O)c1c(C)[nH]c(C(=O)CN2C(=O)NC(C)(c3ccc4ccccc4c3)C2=O)c1C (configuration not stated)	Bead autofluor 20042
O=C(Nc1ccccc1)c1ccccc1OCC(O)CN1C(=O)c2ccccc2S1(=O)=O (configuration not stated)	none
CCOC(=O)N1CCN(C(=O)c2ccc(C)c(S(=O)(=O)Nc3cccc(C)c3C)c2)CC1	BoNT A protease inconclusive
CCn1c(SCC(=O)c2c[nH]c3ccccc23)nnc1-c1cccs1	none (no result: Bead autofluor, Anthrax LF prot, BoNT A protease, BoNT F protease)
COc1ccc(N(CC(=O)N/N=C/c2ccccc2OC)S(=O)(=O)c2ccccc2)cc1	none
CCOC(=O)N=S(N)(=O)c1ccccc1 (configuration not stated)	Bead autofluor 20787
COc1ccc(N2CC(C(=O)NCCCN3CCOCC3)CC2=O)cc1 (configuration not stated)	Bead autofluor 23842
CCN(CC(=O)Nc1ccc(NC(C)=O)cc1)C(=O)c1ccccc1SCC(=O)N1CCCC1	none (no result: 3CLpro inhibitor)
CCOc1ccc(C(=O)Nc2ccc(S(=O)(=O)N3C[C@@H]4C[C@@H](C3)c3cccc(=O)n3C4)cc2)cc1	none (no result: 3CLpro inhibitor)
COc1cc(C(=O)Nc2cc(-c3ccccc3)[nH]n2)cc(OC)c1OC	Bead autofluor 20197, BoNT A protease inconclusive (no result: 3CLpro inhibitor)
COc1ccc(C2C(C(C)=O)=C(O)C(=O)N2CCc2ccccc2)c(OC)c1 (configuration not stated)	Bead autofluor 16192
CCOC(=O)c1cc2c(C)n(-c3ccc(C)cc3)c(C)c2ccc1=O	Bead autofluor 22981
COc1cccc(C2C(C#N)=C(N)Oc3c2oc(CO)cc3=O)c1OC (configuration not stated)	Bead autofluor 22208
c1ccc(Cc2nnc3sc(-c4cccnc4)nn23)cc1	Bead autofluor 16689
CCCCCCC(=O)N(O)C1CC(=O)N(c2ccc(Cl)cc2)C1=O (configuration not stated)	none
CCOC(=O)c1c(C)[nH]c(C(=O)OCc2ccc(C)cc2)c1C	none
O=C(Nc1cccc(C(F)(F)F)c1)c1ccco1	Bead autofluor 23988
COc1cc(C2NC(=O)NC(c3ccccc3)=C2C(C)=O)ccc1OCC#N (configuration not stated)	Bead autofluor 23457
O=C(N/N=C/c1ccco1)/C(=C/c1cccc([N+](=O)[O-])c1)NC(=O)c1ccccc1	Bead autofluor 22258
Cc1nc(SCc2cccc(F)c2)[nH]c(=O)c1C#N	Bead autofluor 22061, BoNT A protease inconclusive
CCOc1ccc(NC(=O)Nc2cc(C(=O)O)ccc2N2CC3CC(C2)c2cccc(=O)n2C3)cc1 (configuration not stated)	none
O=C(CCN1C(=O)c2ccccc2C1=O)Nc1cccc(S(=O)(=O)N2CCCCC2)c1	Bead autofluor inconclusive
O=C1CCCC2=C1C(c1ccc(Cl)cc1)n1c(s/c(=C\c3ccc4ccncc4c3)c1=O)=N2 (configuration not stated)	BoNT A protease 37
Cc1nc(-c2ccccc2)cs1	Bead autofluor 21622
Cc1ccc(-c2csc3ncnc(SCC(=O)Nc4nnc(C)s4)c23)cc1	Bead autofluor 21425, BoNT A protease inconclusive
CCSc1nnc(NC(=O)C(C(F)(F)F)C(F)(F)F)s1	Bead autofluor 23475
O=C(O)CCCC(=O)OCCCCc1cccs1	Bead autofluor 19404, BoNT A protease inconclusive
COc1ccccc1NC(=O)CSc1nccc(=O)[nH]1	Bead autofluor 21630, BoNT A protease inconclusive
Cc1ccc(SCc2[nH]nc3c2C(c2ccc(C)o2)C(C#N)=C(N)O3)cc1 (configuration not stated)	Bead autofluor 19530
CC1CCCCN1C(=O)/C(=C\c1ccccc1)c1ccccc1 (configuration not stated)	Bead autofluor 21700
COc1ccc(S(=O)(=O)N2CCC[C@H]2C(=O)NCc2ccc(Cl)cc2)cc1	none
Cc1cc(OCc2nn[nH]n2)c2c(-c3ccccc3)cc(=O)oc2c1	Bead autofluor 20272
COc1ccccc1NC(=O)CSc1nc(N)cc(N)n1	Bead autofluor 21327
Cc1nn2c(C)nc3sc4c(c3c2nc1=O)CC(C)(C)OC4	Bead autofluor 25222
c1ccc(Cc2nnc3sc(-c4cccs4)nn23)cc1	none
O=C(NC1(C(F)(F)F)C(=O)Nc2c1c(=O)[nH]c(=O)n2-c1ccc(F)cc1)c1cccnc1 (configuration not stated)	Bead autofluor 18307
COc1ccccc1NC(=O)CSc1nc2n[nH]c(C)c2c(=N)n1-c1ccccc1Cl	Bead autofluor 22575
O=C(OCc1nc2ccccc2s1)c1ccc(Br)s1	Bead autofluor 23134
O=C(NCC(c1ccco1)N1CCCC1)c1cccc(NS(=O)(=O)c2ccccc2)c1 (configuration not stated)	Bead autofluor 16491 (no result: 3CLpro inhibitor)
c1ccc(Cc2nnc3sc(-c4ccccn4)nn23)cc1	Bead autofluor 21625, BoNT A protease inconclusive
CCNc1c([N+](=O)[O-])ncn1C	none
COC(=O)CCC[C@H]1CC2(C[C@H](CCCO[Si](C)(C)C(C)(C)C)N1C(=O)OC(C)(C)C)OCCO2	none (no result: 3CLpro inhibitor)
Cc1cc(N2C(=O)C(=O)/C(=C(/O)c3ccc(F)cc3)C2c2ccc(Cl)cc2)no1 (configuration not stated)	none
